Results on 32 molecules are retold here after PubChem BioAssay (NCI).

About 83,000 compounds went through this panel and 20% of them were active in at least one assay; those are over-represented in the sample as a whole.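 A percent growth of 40 corresponds to 60% growth inhibition; 0 means no net growth; -100 means all cells died. Active threshold: below 10.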 Unmarked numbers belong to inactive results. Activity calls are given as the source filed them.

Test in all cases: NCI-60 one-dose screen, 48 h (100 = growth as untreated, 0 = no growth, -100 = all killed)
What all share (conditions): 10 µM unless noted

Test [1] has as its system T-47D breast.
The test system of test [2] is BT-549 breast.
In test [3] the test system is MDA-MB-435 melanoma.
Test [4] deals with SW-620 colon.
For test [5], the system named is MCF7 breast.
In test [6] the test system is HCT-116 colon.
Test [7] concerns HCC-2998 colon.
Test [8] has as its system KM12 colon.

As for `COc1cccc(/C=C2\Oc3cc(OCCN4CCCC4)ccc3C2=O)c1`, the growth in test [1] is 91.4%; in test [2] it was 80.4%; in test [3], 99.5%; in test [4] it was 86.9%; in test [5] it was 77.4%; in test [6], 78%. The growth in test [7] was 82.6%; in test [8], 97.8%.

For the molecule `O=C1Nc2ccc(Br)cc2C12Oc1ccccc1C1CC(c3ccc(F)cc3)=NN12` (stereo unspecified), the growth in test [1] was 85.9%; in test [2] it was 91.8%; in test [3], 99.8%; in test [4] it was 99%; in test [5] it was 83.5%; in test [6], 92.3%. Also, the growth was 97.8% in test [7] and 86.3% in test [8].

As for `Cn1c(=O)c2c(nc3n(-c4ccc(Cl)cc4Cl)c(Sc4nc(-c5ccccc5)c(C#N)c(=O)[nH]4)cn23)n(C)c1=O`, the growth in test [1] is 11.3%; in test [2], 72.6%; in test [3], 69.1%; in test [4] it was 30%; in test [5], 52.1%; in test [6] it was 18.6%. Further, the growth was 78.3% in test [7] and 84.9% in test [8].

Take `CN1CCN(c2ccc(Nc3c4ccccc4nc4ccccc34)cc2)CC1`: the growth in test [1] was 102%; in test [2] it was 112%; in test [3], 110%; in test [4] it was 106%; in test [5] it was 99.1%; in test [6] it was 104%. In addition, the growth in test [7] is 113%; in test [8] it was 105%.

For `CN1CCN(c2nc(NCCCCNc3ccnc4cc(Cl)ccc34)c3ccccc3n2)CC1`, the growth was 96.1% in test [1]; 74.6% in test [2]; -10.5% (active) in test [3]; 41.2% in test [4]; 51.3% in test [5]; 53.1% in test [6]. Besides, the growth in test [7] was 57.4%; in test [8], 65.5%.

With `COc1cc2nc(N3CCCC3)nc(Nc3ccccc3)c2cc1OC`, the growth in test [1] was -49.1% (active); in test [2] it was -70.9% (active); in test [3], -61.4% (active); in test [4], -20.4% (active); in test [5] it was -71.6% (active); in test [6] it was -79.4% (active). For the same molecule, the results for the growth in test [7] and in test [8] were -51.2% (active) and 33%, respectively.

Take `Cc1cc(C)c2nc3nc(C)cc(C)c3c(N)c2c1`: the growth is 37.8% in test [1]; 56.1% in test [2]; 29.5% in test [3]; 16.2% in test [4]; 8.2% (active) in test [5]; 13.9% in test [6]. Besides, the growth is 10.7% in test [7] and 22.3% in test [8].

`CC(=O)NCC1c2c(n(C)c3c(Cl)c(Cl)ccc23)C(=O)NC1(C)C` (stereo unspecified): the growth in test [1] is 98.5%; in test [2], 102%; in test [3] it was 96.4%; in test [4] it was 113%; in test [5], 92.1%; in test [6] it was 94.8%. Further, the growth in test [7] is 93%; in test [8] it was 118%.

With `Oc1ccccc1-c1nnc(CNc2ccc(Cl)cc2)o1`, the growth in test [1] was 30.9%; in test [2], 41.1%; in test [3], 33.8%; in test [4], 29.4%; in test [5], 14.2%; in test [6], 42%. Further, the growth in test [7] was 37.5%; in test [8], 18.9%.

As for `COc1cccc(-c2nc3sccn3c2-c2ccnc(NCCNS(=O)(=O)c3ccc(F)cc3)c2)c1`, the growth in test [1] was -4.43% (active); in test [2] it was 9.19% (active); in test [3], 23.3%; in test [4], 42.5%; in test [5], 18.7%; in test [6] it was 22.2%. Moreover, the results for the growth in test [7] and in test [8] were 50.1% and 22.3%, respectively.

Take `COC(=O)[C@@H]1CCCN1C(=O)[C@@H]1CCCN1C(=O)[C@H](Cc1ccccc1)NC(=S)Nc1cc(C(F)(F)F)cc(C(F)(F)F)c1`: the growth in test [1] is 92.3%; in test [2] it was 81.1%; in test [3], 86.5%; in test [4], 93%; in test [5], 67.1%; in test [6] it was 69%. For the same molecule, the figures for the growth in test [7] and in test [8] were 93.3% and 45.1%, respectively.

With `Cn1cc(C(=O)c2nc(-c3c[nH]c4ccccc34)no2)c2ccccc21`, the growth in test [1] is 44.4%; in test [2], 69.7%; in test [3] it was 7.96% (active); in test [4], 56.8%; in test [5] it was 20%; in test [6] it was 47.1%. In addition, the growth in test [7] is 45.5%; in test [8], 21.9%.

As for `CCCOc1cc2ccccc2cc1C(=O)Nc1nc(N)c2c(ccc3nccc32)[nH]1`, the growth in test [1] was -51% (active); in test [2] it was -41% (active); in test [3], -94.5% (active); in test [4] it was -80.4% (active); in test [5] it was -52.3% (active); in test [6], -58.9% (active). For the same molecule, the growth was -68.3% (active) in test [7] and -72.8% (active) in test [8].

For `COc1ccc(-c2cc(Nc3ccnc(N4CCOCC4)n3)on2)cc1`, the growth was 55.1% in test [1]; 57.1% in test [2]; -30.2% (active) in test [3]; 31.1% in test [4]; 24.4% in test [5]; 12.7% in test [6]. The figures for the growth in test [7] and in test [8] were 40.4% and 20.3%, respectively.

On to `Cc1cn2c(/C=C3/C(=O)Nc4c3ccc3ccccc43)c(C(F)(F)F)nc2s1`, for which the growth was 28.1% in test [1]; 37.2% in test [2]; -47.2% (active) in test [3]; 18.2% in test [4]; 15.4% in test [5]; 30.6% in test [6]. In addition, the growth in test [7] was 46.6%; in test [8], 15.3%.

With `COc1ccc(Nc2c3c4c(cccc4[nH]c2=O)C(=O)c2ccccc2-3)cc1`, the growth in test [1] was 75.6%; in test [2] it was 6.53% (active); in test [3], -52.4% (active); in test [4], 19%; in test [5] it was 0.568% (active); in test [6] it was 4.08% (active). For the same molecule, the values for the growth in test [7] and in test [8] were -5.28% (active) and -36.2% (active), respectively.

For the molecule `O=c1ccccc(-c2ccc(Br)cc2)c1O`, the growth in test [1] was 26.7%; in test [2], 23.8%; in test [3], 25.8%; in test [4] it was 26.8%; in test [5] it was 14.3%; in test [6], 18.6%. The figures for the growth in test [7] and in test [8] were 41.5% and 24.6%, respectively.

Consider `Cc1ccc(C(SCC(N)C(=O)O)(c2ccccc2)c2ccc(C)cc2)cc1` (stereo unspecified), for which the growth is 27.1% in test [1]; 30.6% in test [2]; -23.5% (active) in test [3]; 15.9% in test [4]; 12.3% in test [5]; 6.49% (active) in test [6]. For the same molecule, the figures for the growth in test [7] and in test [8] were -20.5% (active) and 2.64% (active), respectively.

Turning to `Cc1ccc(C2Oc3ccccc3C3CC(c4cccs4)=NN32)cc1` (stereo unspecified), the growth is 94.7% in test [1]; 86.6% in test [2]; 103% in test [3]; 102% in test [4]; 80.4% in test [5]; 99.9% in test [6]. Besides, the growth is 98.7% in test [7] and 94.3% in test [8].

On to `O=C(Cc1ccc(/C=C/C(=O)c2ncc[nH]2)cc1)Nc1ccc(F)cc1`, for which the growth in test [1] was 19.3%; in test [2], 22.4%; in test [3] it was 32.6%; in test [4] it was 4.06% (active); in test [5], 11.3%; in test [6], 26.8%. The growth was 79.7% in test [7] and 8.05% (active) in test [8].

With `O=S(=O)(Nc1ccc(Cl)c(F)c1)c1ccc(-c2cnc(C3CC3)o2)cc1`, the growth in test [1] is 27.8%; in test [2] it was 27.5%; in test [3], 3.28% (active); in test [4], 17.9%; in test [5], 13%; in test [6] it was 23.1%. The growth in test [7] was 41.5%; in test [8], 38.4%.

Take `COc1ccc(C2Nc3c(c(C(C)(C)C)nn3-c3ccccc3)C(=O)CS2)cc1` (stereo unspecified): the growth in test [1] was 96.5%; in test [2], 122%; in test [3] it was 106%; in test [4], 107%; in test [5], 92.9%; in test [6], 97.7%. Moreover, the growth in test [7] is 102%; in test [8], 98.2%.

With `OCc1ccc(N2CCc3cccc(F)c3C2)cc1Cl`, the growth in test [1] was 1.88% [0.1 µM] (active); in test [2], 114% [0.1 µM]; in test [3] it was 111% [0.1 µM]; in test [4], 34.5% [0.1 µM]; in test [5], 12.8% [0.1 µM]; in test [6], 18.1% [0.1 µM]. The growth in test [7] was 81% [0.1 µM]; in test [8], 101% [0.1 µM].

On to `COc1cc(/C=C/C(=O)Nc2cccnc2Nc2ccc(F)cc2)cc(OC)c1OC`, for which the growth in test [1] is 93.3%; in test [2], 92.3%; in test [3], 97.4%; in test [4], 106%; in test [5] it was 88.3%; in test [6], 96.3%. Also, the growth in test [7] is 109%; in test [8], 96.8%.

As to `CC1CCNC(C)C1` (stereo unspecified), the growth in test [1] was 104%; in test [2] it was 105%; in test [3] it was 107%; in test [4] it was 100%; in test [5], 96.8%; in test [6], 108%. Besides, the growth is 103% in test [7] and 106% in test [8].

On to `COc1ccc(/C=C(\C#N)C(=O)Nc2cccc(Nc3nc(SC)nc(-c4cccc([N+](=O)[O-])c4)c3C#N)c2)cc1OC`, for which the growth in test [1] was 87%; in test [2], 95.9%; in test [3], 103%; in test [4], 102%; in test [5], 70.8%; in test [6] it was 92.6%. Also, the growth is 114% in test [7] and 99.1% in test [8].

`Cc1ccc(C2=NN3C(C2)c2cc(Br)ccc2OC32CCN(Cc3ccccc3)CC2)o1` (stereo unspecified): the growth in test [1] was 86.6%; in test [2], 92.4%; in test [3], 94%; in test [4], 97.2%; in test [5], 77.3%; in test [6], 99.6%. The figures for the growth in test [7] and in test [8] were 97.9% and 95.4%, respectively.

For `COc1ccc(S(=O)(=O)N2CCCCCC2)cc1NC(=O)c1[nH]c(C)c2c1CCCCC2=O`, the growth in test [1] was 9.29% (active); in test [2], 42.2%; in test [3], 25.6%; in test [4], 60.8%; in test [5] it was 17.9%; in test [6] it was 23.8%. For the same molecule, the growth was 20.2% in test [7] and 32.8% in test [8].

Turning to `O=C1C=CC(=O)N1c1ccc2c(c1)Cc1cc(F)ccc1-2`, the growth was 103% in test [1]; 105% in test [2]; 102% in test [3]; 98.1% in test [4]; 90.2% in test [5]; 94.3% in test [6]. Also, the growth is 93.3% in test [7] and 102% in test [8].

`COc1cccc(Nc2nc(SC)nc(-c3cccc([N+](=O)[O-])c3)c2C#N)c1`: the growth is 62.4% in test [1]; 96.1% in test [2]; 80.9% in test [3]; 75% in test [4]; 72.9% in test [5]; 28.2% in test [6]. Besides, the growth in test [7] is 95.3%; in test [8], 98.4%.

For the molecule `CC1C(/C=N/Nc2ccccc2)C(C#N)(C#N)C1(C#N)C#N` (stereo unspecified), the growth in test [1] was 79.3%; in test [2], 77.4%; in test [3], 62.5%; in test [4], 60.2%; in test [5], 82.4%; in test [6], 67.3%. The results for the growth in test [7] and in test [8] were 86% and 62.5%, respectively.

`Cc1ccc2c(C(C[N+](=O)[O-])c3ccccc3)c(-c3ccccc3)[nH]c2c1` (stereo unspecified): the growth in test [1] was 16.5% [9.5 µM]; in test [2], 47.5% [9.5 µM]; in test [3], -31% [9.5 µM] (active); in test [4], 13.7% [9.5 µM]; in test [5], 15% [9.5 µM]; in test [6], 24.4% [9.5 µM]. The growth in test [7] is 54.9% [9.5 µM]; in test [8], 18.4% [9.5 µM].
